Results from PubChem BioAssay AID1159580 (chemical genetic matrix, 2015).
Several values for one entry are separate records, joined by “and”; a condition that tells them apart may be missing. Identical values can stand only once. Out of some 5,500 compounds screened, about 2,000 (36%) were called active. Not shown: some 18% with an inconclusive outcome. No stated cut-off is given here; in the data, active means normalized growth mostly below about 0.91 (no sharp cut-off); inconclusive means no clear call, values can overlap the other calls; inactive means mostly above about 0.92. Some of the results follow.

Assay: chemical genetic growth profiling, strain panel (AID 1159580);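 further: tested at 20 µM; growth read once vehicle control cultures reached saturation at 30 °C; 1 = growth at the plate median or of vehicle wells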
Conditions: S. cerevisiae deletion strains, growth OD

Measured: normalized growth

CN(C)[C@@H]1C(=O)C(C(N)=O)=C(O)[C@@]2(O)C(=O)C3=C(O)c4c(O)ccc(Cl)c4[C@@](C)(O)[C@H]3C[C@@H]12
inactive: locus YAL013W, strain DEP1, stronger effect = lower value 1.01 | locus YAL021C, strain ccr4, stronger effect = lower value 0.956 | locus YAL026C, strain drs2, stronger effect = lower value 0.983 | locus YAL030W, strain snc1, stronger effect = lower value 0.981 | locus YBL061C, strain skt5, stronger effect = lower value 0.98 | locus YBR009C, strain hhf1, stronger effect = lower value 0.979 | locus YBR021W, strain FUR4, stronger effect = lower value 0.961 | locus YBR023C, strain chs3, stronger effect = lower value 0.993 | locus YBR171W, strain sec66, stronger effect = lower value 0.979 | locus YBR229C, strain ROT2, stronger effect = lower value 1.01 | locus YBR231C, strain swc5, stronger effect = lower value 0.986 | locus YBR279W, strain paf1, stronger effect = lower value 0.987 | locus YCL011C, strain gbp2, stronger effect = lower value 0.967 | locus YCL016C, strain dcc1, stronger effect = lower value 0.967 | locus YCL029C, strain bik1, stronger effect = lower value 1.02 | locus YCL069W, strain vba3, stronger effect = lower value 0.986 | locus YCR088W, strain abp1, stronger effect = lower value 0.988 | locus YDL005C, strain med2, stronger effect = lower value 0.985 | locus YDL035C, strain GPR1, stronger effect = lower value 0.976 | locus YDL040C, strain nat1, stronger effect = lower value 0.983 | locus YDL074C, strain BRE1, stronger effect = lower value 0.968 | locus YDL101C, strain DUN1, stronger effect = lower value 1 | locus YDL185W, strain tfp1, stronger effect = lower value 1.01 | locus YDL192W, strain arf1, stronger effect = lower value 0.97 | locus YDR001C, strain nth1, stronger effect = lower value 0.969 | locus YDR069C, strain doa4, stronger effect = lower value 0.947 | locus YDR101C, strain arx1, stronger effect = lower value 0.996 | locus YDR137W, strain rgp1, stronger effect = lower value 0.957 | locus YDR150W, strain NUM1, stronger effect = lower value 1 | locus YDR159W, strain sac3, stronger effect = lower value 0.968 | locus YDR162C, strain NBP2, stronger effect = lower value 1 | locus YDR195W, strain ref2 0.945 | locus YDR297W, strain sur2, stronger effect = lower value 0.991 | locus YDR318W, strain mcm21, stronger effect = lower value 1 | locus YDR334W, strain swr1, stronger effect = lower value 0.968 | locus YDR335W, strain msn5, stronger effect = lower value 0.98 | locus YDR388W, stronger effect = lower value 1.01 | locus YDR392W, strain spt3, stronger effect = lower value 0.895 | locus YDR502C, strain sam2, stronger effect = lower value 1.01 | locus YEL003W, strain gim4, stronger effect = lower value 0.973 | locus YEL037C, strain rad23, stronger effect = lower value 0.983 | locus YEL061C, strain CIN8 (second series), stronger effect = lower value 0.986 | locus YEL061C, strain CIN8, stronger effect = lower value 0.996 | locus YER015W, strain faa2, stronger effect = lower value 0.977 | locus YER016W, strain bim1, stronger effect = lower value 0.984 | locus YER110C, stronger effect = lower value 1.01 | locus YER111C, strain swi4, stronger effect = lower value 0.977 | locus YER155C, strain BEM2 (second series), stronger effect = lower value 0.95 | locus YER155C, strain BEM2, stronger effect = lower value 1.02 | locus YER167W, strain BCK2, stronger effect = lower value 1.01 | locus YFR010W, strain ubp6, stronger effect = lower value 0.972 | locus YGL078C, strain dbp3, stronger effect = lower value 0.994 | locus YGL086W, strain mad1, stronger effect = lower value 0.981 | locus YGL167C, strain pmr1, stronger effect = lower value 0.959 | locus YGL173C, strain kem1, stronger effect = lower value 0.985 | locus YGL227W, strain vid30, stronger effect = lower value 0.984 | locus YGL240W, strain doc1, stronger effect = lower value 0.982 | locus YGL248W, strain PDE1, stronger effect = lower value 0.942 | locus YGL253W, strain hxk2, stronger effect = lower value 0.974 | locus YGR078C, strain PAC10, stronger effect = lower value 0.976 | locus YGR135W, strain pre9, stronger effect = lower value 0.994 | locus YGR252W, strain gcn5, stronger effect = lower value 1 | locus YHR013C, strain ard1, stronger effect = lower value 0.98 | locus YHR027C, strain rpn1, stronger effect = lower value 0.981 | locus YHR030C, strain SLT2, stronger effect = lower value 1.01 and 1.03 | locus YHR079C, strain IRE1 (second series), stronger effect = lower value 1.01 | locus YHR079C, strain IRE1, stronger effect = lower value 1.1 | locus YHR094C, strain hxt1, stronger effect = lower value 1.01 | locus YHR129C, strain ARP1, stronger effect = lower value 0.99 | locus YHR142W, strain chs7, stronger effect = lower value 0.986 | locus YHR200W, strain rpn10, stronger effect = lower value 0.987 | locus YIL066C, strain RNR3, stronger effect = lower value 0.922 | locus YIL073C, strain SPO22, stronger effect = lower value 0.976 | locus YIL125W, strain kgd1, stronger effect = lower value 0.998 | locus YIR030C, strain dcg1, stronger effect = lower value 1.01 | locus YJL092W, strain hpr5, stronger effect = lower value 0.971 | locus YJL095W, strain BCK1 (second series), stronger effect = lower value 0.971 | locus YJL095W, strain BCK1, stronger effect = lower value 0.981 and 1.04 | locus YJL115W, strain asf1, stronger effect = lower value 0.96 | locus YJL129C, strain trk1, stronger effect = lower value 0.991 | locus YJL134W, strain LCB3, stronger effect = lower value 1.01 | locus YJL154C, strain vps35, stronger effect = lower value 0.973 | locus YJL164C, strain tpk1, stronger effect = lower value 0.961 | locus YJL166W, strain qcr8, stronger effect = lower value 0.97 | locus YJL168C, strain set2, stronger effect = lower value 1 | locus YJL187C, strain SWE1 (second series), stronger effect = lower value 0.988 | locus YJR043C, strain POL32, stronger effect = lower value 0.971 | locus YJR066W, strain TOR1, stronger effect = lower value 0.972 | locus YJR075W, strain HOC1, stronger effect = lower value 1 | locus YKL009W, strain mrt4, stronger effect = lower value 1.02 | locus YKL068W, stronger effect = lower value 1 | locus YKL085W, strain MDH1 (second series), stronger effect = lower value 1.01 | locus YKL085W, strain MDH1, stronger effect = lower value 1.01 | locus YKL160W, strain elf1, stronger effect = lower value 0.962 | locus YKR001C, strain vps1, stronger effect = lower value 0.978 | locus YKR026C, strain gcn3, stronger effect = lower value 0.975 | locus YKR091W, strain srl3, stronger effect = lower value 0.985 | locus YLL001W, strain dnm1, stronger effect = lower value 0.976 | locus YLL026W, stronger effect = lower value 0.987 | locus YLL041C, strain sdh2, stronger effect = lower value 0.97 | locus YLR027C, strain aat2, stronger effect = lower value 0.987 | locus YLR039C, strain RIC1, stronger effect = lower value 1.01 | locus YLR058C, strain SHM2, stronger effect = lower value 0.998 | locus YLR102C, strain apc9, stronger effect = lower value 1.02 | locus YLR113W, strain HOG1, stronger effect = lower value 1.05 | locus YLR221C, strain rsa3, stronger effect = lower value 0.987 | locus YLR258W, strain gsy2, stronger effect = lower value 0.975 | locus YLR262C, strain YPT6 (second series), stronger effect = lower value 1.01 | locus YLR262C, strain YPT6, stronger effect = lower value 1.03 | locus YLR268W, strain sec22, stronger effect = lower value 0.992 | locus YLR320W, strain mms22, stronger effect = lower value 0.996 | locus YLR330W, strain CHS5, stronger effect = lower value 0.999 | locus YLR342W, strain FKS1 (second series), stronger effect = lower value 0.848 | locus YLR342W, strain FKS1, stronger effect = lower value 0.989 | locus YLR357W, strain rsc2, stronger effect = lower value 0.938 | locus YLR370C, strain arc18, stronger effect = lower value 0.96 | locus YLR371W, strain rom2, stronger effect = lower value 0.983 | locus YLR384C, strain iki3, stronger effect = lower value 0.995 | locus YLR418C, strain cdc73, stronger effect = lower value 0.988 | locus YML016C, strain PPZ1, stronger effect = lower value 0.998 | locus YML032C, strain rad52, stronger effect = lower value 0.988 | locus YML120C, strain ndi1, stronger effect = lower value 0.97 | locus YML124C, strain tub3, stronger effect = lower value 1.01 | locus YMR058W, strain fet3, stronger effect = lower value 0.965 | locus YMR078C, strain ctf18, stronger effect = lower value 1 | locus YMR125W, strain sto1, stronger effect = lower value 0.944 | locus YMR129W, stronger effect = lower value 0.983 | locus YMR205C, strain PFK2, stronger effect = lower value 0.989 | locus YMR223W, strain ubp8, stronger effect = lower value 0.985 | locus YMR231W, strain pep5, stronger effect = lower value 0.99 | locus YMR307W, strain GAS1, stronger effect = lower value 0.956 | locus YNL067W, strain RPL9B, stronger effect = lower value 0.991 | locus YNL071W, strain lat1, stronger effect = lower value 0.989 | locus YNL183C, strain NPR1, stronger effect = lower value 0.982 | locus YNL209W, strain ssb2, stronger effect = lower value 0.99 | locus YNL233W, strain BNI4, stronger effect = lower value 0.974 | locus YNL248C, strain rpa49, stronger effect = lower value 0.993 | locus YNL250W, strain rad50, stronger effect = lower value 1.01 | locus YNL271C, strain bni1, stronger effect = lower value 1.01 | locus YNL298W, strain CLA4, stronger effect = lower value 1.03 | locus YNL307C, strain MCK1, stronger effect = lower value 1.01 | locus YNL322C, strain KRE1 (second series), stronger effect = lower value 0.983 | locus YNR049C, strain mso1, stronger effect = lower value 0.968 | locus YNR052C, strain pop2, stronger effect = lower value 0.997 | locus YOL006C, strain TOP1, stronger effect = lower value 0.768 | locus YOL012C, strain htz1 1.03 | locus YOL147C, strain pex11, stronger effect = lower value 1.02 | locus YOR001W, strain rrp6, stronger effect = lower value 0.978 | locus YOR061W, strain CKA2, stronger effect = lower value 0.988 | locus YOR069W, strain VPS5, stronger effect = lower value 1 | locus YOR070C, strain gyp1, stronger effect = lower value 0.98 | locus YOR080W, strain dia2, stronger effect = lower value 0.974 | locus YOR083W, strain WHI5, stronger effect = lower value 0.952 | locus YOR106W, strain vam3, stronger effect = lower value 0.929 | locus YOR136W, strain idh2, stronger effect = lower value 1.03 | locus YOR144C, strain elg1, stronger effect = lower value 1.01 | locus YOR184W, strain ser1, stronger effect = lower value 1.02 | locus YOR231W, strain MKK1, stronger effect = lower value 1.05 | locus YOR265W, strain rbl2, stronger effect = lower value 0.989 | locus YOR270C, strain vph1, stronger effect = lower value 0.991 | locus YOR290C, strain snf2, stronger effect = lower value 0.941 | locus YOR316C, strain cot1, stronger effect = lower value 1.01 | locus YPL051W, strain arl3, stronger effect = lower value 0.984 | locus YPL055C, strain LGE1, stronger effect = lower value 0.96 | locus YPL078C, strain atp4, stronger effect = lower value 0.958 | locus YPL106C, strain sse1, stronger effect = lower value 0.929 | locus YPL240C, strain hsp82, stronger effect = lower value 0.981 | locus YPL241C, strain CIN2, stronger effect = lower value 0.997 | locus YPL256C, strain CLN2, stronger effect = lower value 1.03 | locus YPR119W, strain clb2, stronger effect = lower value 1.02 | locus YPR141C, strain kar3, stronger effect = lower value 1.01 | locus YPR163C, strain tif3, stronger effect = lower value 0.995 | locus YPR167C, strain met16, stronger effect = lower value 1.01 | strain wtn01, stronger effect = lower value 0.979
